Test [1] addresses Albumin (Bos taurus) (UniProt P02769). Put plainly: compounds binding labelled BSA control protein – biochemical, small-molecule microarray, Alexa647 label, 635/667 nm fluorescence, artefact control for SMM control protein annotation, profiling panel (AID 1118).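 Further: score merges 667 nm emission intensity and signal-to-noise per printed compound spot.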 Particulars: BSA-A647 binding, fluorescence 635 nm, higher = more signal.
The nature of test [2]: probe aXIP binding to arrayed compounds – biochemical, NeuroSMM set, 635/667 nm fluorescence, primary screen (AID 1119).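 Further: probe is the protein aXip251-270 applied at 1 µg/mL to compound-printed slides; binding of probe to printed compounds measured as 667 nm fluorescence plus signal to noise.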 Particulars: small-molecule microarray, higher = more signal, called active from +8 up or from −8 down.
Test [3] can be described thus: probe aNOTCH3 binding on compound microarray – biochemical, small-molecule microarray, 635/667 nm fluorescence, primary screen (AID 1120).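 Further: probe is a biotin-tagged antibody raised against NOTCH3 rather than NOTCH3 protein; score merges spot fluorescence near 667 nm with spot signal to noise.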 Particulars: higher = more signal.
Test [4] can be described thus: probe aNOTCH2 binding on compound microarray – biochemical, small-molecule microarray, 635/667 nm fluorescence, primary screen (AID 1121).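 Further: score merges feature fluorescence read at 667 nm with its signal to noise.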 The conditions noted are these: higher = more signal.
Test [5] deals with Carbonic anhydrase 2 (Homo sapiens) (UniProt P00918). Nature of the test: compounds binding carbonic anhydrase 2 – biochemical, small-molecule microarray, Alexa647-labelled CAII, profiling panel (AID 1122). The conditions noted are these: CAII-A647 binding fluorescence, higher = more signal.
Test [6] in a line: COS7 lysate on small-molecule microarray, probe aHis, 635 nm (AID 1123).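 Further: z-score combines 667nm fluorescence intensity with signal-to-noise per printed compound spot.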 The conditions noted are these: COS7 cell lysate, fluorescence, higher = more signal.
A short description of test [7]: probe aLAP1 signal on lysate-treated microarray – cell lysate, small-molecule microarray, COS7 lysate, primary screen (AID 1124).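 Further: lysate comes from COS7 cells expressing LAP1 and is applied at 0.3 µg/mL; score merges spot fluorescence near 667 nm with signal-to-noise over triplicate slides.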 Particulars: probe aLAP1, fluorescence, higher = more signal.
Test [8] concerns Sam68 (KHDRBS1). Put plainly: compounds binding KHDRBS1 protein – biochemical, small-molecule microarray, 635 nm fluorescence, primary screen (AID 1125).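 Further: score merges 667 nm channel intensity with signal to noise over triplicate slides.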 The conditions noted are these: higher = more signal.
Test [9] concerns Chordin-like protein 2 (CHRDL2). Put plainly: compounds binding chordin-like 2 – biochemical, small-molecule microarray, 635 nm fluorescence, primary screen (AID 1126).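 Further: printed compound slides probed with Chrdl2 protein at 4 µg/mL for 1 h at 4 C; score merges 667 nm emission intensity with signal to noise over three replicate slides.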 The conditions noted are these: fluorescence 635 nm, higher = more signal.
The target in test [10] is Concanavalin-A (Canavalia ensiformis) (UniProt P02866). Put plainly: compounds binding concanavalin A lectin – biochemical, small-molecule microarray, Alexa647 label, 635 nm, artefact control for SMM control protein annotation, primary screen (AID 1127).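 Further: z combines 667 nm emission intensity with signal-to-noise across three replicate slides.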 The conditions noted are these: ConA-A647 binding fluorescence, higher = more signal.
Test [11] in a line: compounds binding Alexa647 anti-His antibody – biochemical, small-molecule microarray, 635 nm fluorescence, artefact control for SMM control protein annotation, primary screen (AID 1128).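 Further: score merges feature fluorescence with signal-to-noise for each printed compound spot.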 The conditions noted are these: higher = more signal.
In test [12] the test system is Human papillomavirus type 1a E7 protein (residues 1-88). Nature of the test: HPV1a E7 small-molecule binders, primary screen, biochemical, small-molecule microarray, residues 1-88, 635 nm (AID 1129). Particulars: small-molecule microarray binding, fluorescence 635 nm; higher = more signal.
Test [13] concerns the target Focal adhesion kinase 1 (Homo sapiens) (UniProt Q05397). Nature of the test: PTK2 protein binding on printed compound slides – biochemical, small-molecule microarray, 635/667 nm fluorescence, BSA, DTT, primary screen (AID 1130).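 Further: composite of spot emission at 667 nm and signal to noise over triplicate slides.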 The conditions noted are these: 635 nm fluorescence, higher = more signal.
Test [14] has as its system Fibrinogen (Alexa647-labelled). Nature of the test: Alexa647-fibrinogen binding to printed small molecules – biochemical, small-molecule microarray, 635/667 nm fluorescence, artefact control for SMM control-protein annotation, profiling panel (AID 1131).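 Further: z-score merges 667 nm fluorescence with per-spot signal-to-noise over triplicate slides.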 The conditions noted are these: fibrinogen-A647 binding fluorescence, higher = more signal.
Test [15] has as its target Follistatin (Homo sapiens) (UniProt P19883). Nature of the test: FST protein binding to printed compounds – biochemical, small-molecule microarray, 635/667 nm fluorescence, primary screen (AID 1132). Particulars: 635 nm fluorescence, higher = more signal.
The target of test [16] is Fibroblast growth factor 2 (Homo sapiens) (UniProt P09038). Nature of the test: basic fibroblast growth factor binding to printed compounds – biochemical, small-molecule microarray, 635/667 nm fluorescence, primary screen (AID 1133). Particulars: FGF2, fluorescence 635/667, higher = more signal.
Test [17] is described as follows: JC-1 mitochondrial potential readout, lung cancer cells – cell-based, A549, JC-1 fluorescence, basal, 24 h, 100 nL, profiling panel (AID 1138).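 Further: A549 lung adenocarcinoma cells under basal conditions with no added stimulus; test concentration not given here.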 Particulars: higher = more signal.
Test [18] relates to Lefty1. Nature of the test: Lefty1 protein binding to printed compounds – biochemical, small-molecule microarray, 635/667 nm fluorescence, primary screen (AID 1139). Particulars: fluorescence 635/667, higher = more signal.
The test system of test [19] is wheat germ agglutinin (Triticum aestivum), Alexa647-labelled. Nature of the test: Alexa647-WGA lectin binding to printed small molecules – biochemical, small-molecule microarray, 635/667 nm fluorescence, artefact control for SMM control-protein annotation, profiling panel (AID 1140).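 Further: score merges 667 nm feature emission with signal to noise over triplicate slides.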 The conditions noted are these: WGA-A647 binding, 635 nm fluorescence, higher = more signal.

The target in test [20] is Luciferin 4-monooxygenase (Photinus pyralis) (UniProt P08659). Put plainly: inhibition of purified Photinus pyralis luciferase – biochemical, luminescence, purified enzyme, 2006 set, primary screen (AID 1141).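 Further: cell-free assay with purified firefly luciferase at 100 ng per well in PBS; test concentration not given here.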 Particulars: purified firefly luciferase, SteadyGlo luminescence, 30 min; higher = more signal, called active from +8 up or from −8 down.

This passage reports composite z-score, composite Z-score and z-score results from PubChem BioAssay.

The source made the active and inactive calls.

Chain of Luciferin 4-monooxygenase (Photinus pyralis) (P08659 whole entry, looked up): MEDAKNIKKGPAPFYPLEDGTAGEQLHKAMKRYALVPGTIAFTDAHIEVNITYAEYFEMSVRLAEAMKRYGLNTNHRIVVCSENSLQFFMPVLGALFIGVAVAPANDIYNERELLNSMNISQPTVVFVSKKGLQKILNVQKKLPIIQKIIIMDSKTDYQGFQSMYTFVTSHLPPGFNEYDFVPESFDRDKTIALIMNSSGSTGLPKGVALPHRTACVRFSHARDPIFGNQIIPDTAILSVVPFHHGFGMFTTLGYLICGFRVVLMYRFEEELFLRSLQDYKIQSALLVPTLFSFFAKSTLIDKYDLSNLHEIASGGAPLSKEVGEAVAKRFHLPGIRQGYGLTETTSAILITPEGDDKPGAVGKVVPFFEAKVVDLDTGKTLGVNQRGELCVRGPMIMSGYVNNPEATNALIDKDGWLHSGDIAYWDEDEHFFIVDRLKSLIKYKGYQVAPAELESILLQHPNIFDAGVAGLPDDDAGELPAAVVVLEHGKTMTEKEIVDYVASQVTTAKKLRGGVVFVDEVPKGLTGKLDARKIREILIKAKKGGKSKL
Chain of Concanavalin-A (Canavalia ensiformis) (P02866 whole entry, looked up): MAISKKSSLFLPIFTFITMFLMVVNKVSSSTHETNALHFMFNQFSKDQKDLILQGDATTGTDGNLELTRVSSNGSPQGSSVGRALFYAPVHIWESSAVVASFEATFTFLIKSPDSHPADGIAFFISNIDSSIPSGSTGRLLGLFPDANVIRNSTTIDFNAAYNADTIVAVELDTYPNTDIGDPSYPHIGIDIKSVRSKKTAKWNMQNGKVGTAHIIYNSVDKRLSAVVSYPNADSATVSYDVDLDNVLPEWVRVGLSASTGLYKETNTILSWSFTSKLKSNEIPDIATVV
Chain of Focal adhesion kinase 1 (Homo sapiens) (Q05397 whole entry, looked up): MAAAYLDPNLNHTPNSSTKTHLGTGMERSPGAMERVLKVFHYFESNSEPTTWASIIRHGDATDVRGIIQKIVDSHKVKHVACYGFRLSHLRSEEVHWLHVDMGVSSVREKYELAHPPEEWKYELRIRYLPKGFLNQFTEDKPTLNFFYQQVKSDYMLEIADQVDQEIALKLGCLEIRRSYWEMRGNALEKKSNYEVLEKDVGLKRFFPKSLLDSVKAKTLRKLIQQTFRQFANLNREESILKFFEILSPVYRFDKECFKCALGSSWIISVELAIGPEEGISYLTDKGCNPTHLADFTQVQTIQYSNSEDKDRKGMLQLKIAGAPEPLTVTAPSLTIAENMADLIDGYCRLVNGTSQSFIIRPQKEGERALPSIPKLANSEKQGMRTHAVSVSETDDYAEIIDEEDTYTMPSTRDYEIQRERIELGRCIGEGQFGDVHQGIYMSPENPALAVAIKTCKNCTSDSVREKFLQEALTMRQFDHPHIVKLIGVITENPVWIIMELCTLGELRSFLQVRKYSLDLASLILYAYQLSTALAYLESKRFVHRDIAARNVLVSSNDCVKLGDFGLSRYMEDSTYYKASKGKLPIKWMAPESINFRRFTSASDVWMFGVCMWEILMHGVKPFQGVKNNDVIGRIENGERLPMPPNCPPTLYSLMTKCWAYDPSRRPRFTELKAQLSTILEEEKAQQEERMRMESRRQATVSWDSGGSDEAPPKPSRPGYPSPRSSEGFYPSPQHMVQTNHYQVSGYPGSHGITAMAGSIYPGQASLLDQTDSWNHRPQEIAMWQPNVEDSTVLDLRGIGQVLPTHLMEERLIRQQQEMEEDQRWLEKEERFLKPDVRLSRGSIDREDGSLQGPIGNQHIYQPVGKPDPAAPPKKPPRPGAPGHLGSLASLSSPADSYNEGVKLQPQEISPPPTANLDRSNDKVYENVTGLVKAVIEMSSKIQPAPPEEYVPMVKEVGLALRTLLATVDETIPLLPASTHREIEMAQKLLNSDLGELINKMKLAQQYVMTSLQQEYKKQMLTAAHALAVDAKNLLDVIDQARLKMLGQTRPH
Chain of Follistatin (Homo sapiens) (P19883 whole entry, looked up): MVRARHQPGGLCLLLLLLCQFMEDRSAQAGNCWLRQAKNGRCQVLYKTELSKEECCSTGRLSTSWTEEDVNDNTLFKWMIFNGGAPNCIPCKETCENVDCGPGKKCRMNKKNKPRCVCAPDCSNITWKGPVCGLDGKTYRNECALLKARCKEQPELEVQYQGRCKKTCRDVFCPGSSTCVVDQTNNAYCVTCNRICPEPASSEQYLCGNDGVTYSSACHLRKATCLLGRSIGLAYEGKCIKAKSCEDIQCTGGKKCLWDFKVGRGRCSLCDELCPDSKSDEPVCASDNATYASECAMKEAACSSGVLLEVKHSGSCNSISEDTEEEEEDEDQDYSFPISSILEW
Chain of Albumin (Bos taurus) (P02769 whole entry, looked up): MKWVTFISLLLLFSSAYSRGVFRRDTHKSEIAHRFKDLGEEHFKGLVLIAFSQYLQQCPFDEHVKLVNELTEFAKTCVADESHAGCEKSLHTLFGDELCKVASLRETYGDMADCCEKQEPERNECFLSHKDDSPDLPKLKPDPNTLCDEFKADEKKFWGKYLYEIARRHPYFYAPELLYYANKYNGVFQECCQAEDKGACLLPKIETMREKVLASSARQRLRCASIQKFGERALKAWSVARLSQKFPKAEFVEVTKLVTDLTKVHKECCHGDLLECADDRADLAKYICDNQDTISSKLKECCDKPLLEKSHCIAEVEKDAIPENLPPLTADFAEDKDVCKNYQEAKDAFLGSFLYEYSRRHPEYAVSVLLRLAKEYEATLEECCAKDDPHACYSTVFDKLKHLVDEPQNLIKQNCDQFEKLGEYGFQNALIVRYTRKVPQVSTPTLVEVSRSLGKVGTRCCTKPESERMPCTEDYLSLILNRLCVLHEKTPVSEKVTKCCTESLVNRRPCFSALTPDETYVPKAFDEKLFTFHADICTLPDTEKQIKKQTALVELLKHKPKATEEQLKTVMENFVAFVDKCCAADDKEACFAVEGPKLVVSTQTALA
Chain of Fibroblast growth factor 2 (Homo sapiens) (P09038 whole entry, looked up): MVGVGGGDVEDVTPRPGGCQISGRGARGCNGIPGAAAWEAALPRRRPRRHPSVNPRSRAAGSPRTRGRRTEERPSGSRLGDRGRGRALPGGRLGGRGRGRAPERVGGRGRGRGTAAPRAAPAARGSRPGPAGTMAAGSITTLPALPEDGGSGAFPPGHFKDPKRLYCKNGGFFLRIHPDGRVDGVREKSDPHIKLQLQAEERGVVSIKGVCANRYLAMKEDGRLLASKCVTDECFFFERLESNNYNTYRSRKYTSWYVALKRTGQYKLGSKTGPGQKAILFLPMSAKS

Consider `O=C1C[C@H](c2ccccc2)[C@H](c2ccc(Br)cc2)O1`, for which the composite z-score in test [1] is 0.275; in [3] it was -0.182; in test [4], -0.117; in test [5], -0.202; in test [6], -0.652; in test [7], -1.07. The composite z-score in test [8] is -0.179; in test [9], 0.143; in test [10], -0.394; in test [11], 0.443; in test [12], -0.374; in test [13] it was 0.718. Besides, the composite z-score in test [14] was -0.233; in test [15], -0.126; in test [16] it was -0.0946; in [18], 0.0985; in test [19], -0.236. In addition, in [2], the composite Z-score is 0.372 (inactive). Further, the z-score in [17] is -0.421; in [20] it was -1.8 (inactive).

`COc1ccc(-c2cnnc(CCCn3ccnc3-c3ccccc3)n2)cc1`: the composite z-score in [1] is 0.223; in [3], 0.291; in test [4], -0.126; in test [5], 0.536; in test [6] it was 0.0412; in test [7], 1.08. For the same molecule, the composite z-score in test [8] is 0.943; in [9] it was 0.919; in test [10], 0.418; in test [11], 1.39; in test [12], 0.538; in [13] it was 0.107. For the same molecule, the composite z-score stood at 0.747 in test [14]; 0.836 in test [15]; 0.475 in [16]; 0.592 in test [18]; 0.138 in [19]. Moreover, the composite Z-score in [2] was 0.391 (inactive). Further, the z-score in [17] is 0.787; in [20] it was 0.313 (inactive).

As to `C[C@@H](c1ccccc1)N1C(=O)[C@H]2[C@H]3[C@H](O)[C@H](O)CC(=NOC[C@@H](O)COCc4ccco4)[C@H]3CC[C@H]2C1=O`, the composite z-score in [1] was -0.0559; in test [3], 0.106; in test [4], -0.189; in [5], -0.578; in test [6] it was -0.795; in test [7] it was 0.565. The composite z-score in test [8] is -0.382; in test [9], 1.51; in test [10], -0.832; in test [11], 0.0749; in [12], -1.09; in test [13], -0.546. The composite z-score came to 0.658 in test [14]; 1.1 in test [15]; 1.36 in [16]; 1.05 in test [18]; 0.0723 in [19]. Also, the composite Z-score in test [2] was -0.0004 (inactive). Moreover, the results for the z-score in [17] and in [20] were -0.882 and 0.997 (inactive), respectively.

With `COc1ccc(OC[C@@H]2CC3[C@@H](c4ccc(Br)cc4)[C@H](C)CC[C@H]3C(=O)O2)cc1` (stereo not given in full), the composite z-score was 0.733 in test [1]; -0.023 in test [3]; -0.18 in [4]; -0.117 in test [5]; -0.037 in [6]; 0.196 in test [7]. The composite z-score was -0.218 in [8]; 0.584 in test [9]; -0.758 in test [10]; -1.08 in [11]; -0.291 in test [12]; -0.0102 in test [13]. Further, the composite z-score in test [14] stood at 0.563; in test [15] it was 0.57; in test [16], 0.29; in test [18], 0.74; in test [19] it was 0.282. In addition, in [2], the composite Z-score was -0.644 (inactive). Moreover, the z-score in [17] was -0.296; in test [20] it was 0.294 (inactive).

On to `CCOC(=O)CCN1C(=O)[C@H]2[C@H]3[C@H](O)[C@H](O)CC(=O)[C@@H]3CC[C@H]2C1=O`, for which the composite z-score was 0.206 in [1]; -0.0448 in test [3]; -0.12 in test [4]; 0.494 in test [5]; 0.696 in [6]; -0.732 in [7]. For the same molecule, the composite z-score in test [8] was 0.81; in test [9], 0.514; in test [10], 0.729; in test [11] it was 0.591; in test [12], 0.843; in [13] it was -0.0508. Also, the composite z-score in test [14] stood at 0.532; in test [15] it was 0.64; in [16] it was 1.28; in [18], 1.38; in [19] it was 0.157. The composite Z-score in test [2] was -0.778 (inactive). Also, the values for the z-score in [17] and in test [20] were -0.466 and 0.426 (inactive), respectively.

`COc1ccc(COC(=O)NN=C2C[C@@H](O)[C@@H](O)[C@@H]3[C@@H]4C(=O)N([C@@H](C)c5ccccc5)C(=O)[C@@H]4CC[C@@H]23)cc1`: the composite z-score was 0.274 in [1]; -0.0697 in test [3]; 0.0318 in test [4]; 0.171 in [5]; -0.211 in test [6]; 0.131 in [7]. In addition, the composite z-score was -0.196 in test [8]; 0.448 in [9]; 0.162 in test [10]; -0.253 in test [11]; 0.661 in test [12]; -0.313 in test [13]. Also, the composite z-score was 0.373 in test [14]; 0.244 in test [15]; 0.272 in test [16]; 0.244 in test [18]; 0.242 in test [19]. Moreover, the composite Z-score in [2] is -0.228 (inactive). Moreover, the z-score was -0.304 in test [17] and 0.447 (inactive) in test [20].
